Only some compounds are listed: those with a hit (about 21% of all), similar ones and a draw of the others.
Pf growth 96h – Primary qHTS for delayed death inhibitors of the malarial parasite plastid, 96 hour incubation; P. falciparum luciferase reporter growth, 96 h; Potency, µM (doses to about 28.7 µM), for the others: at the top dose activity change, negative = inhibition, usual class: inhibitors; 6.9% of 320,000 active; AID 504834, 2011; also: potency is read from the fitted curve at half-maximal effect; % is scaled to controls: 0 for no effect and ±100 for the full control effect
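Cell-based qHTS: luciferase-tagged P. falciparum in erythrocytes (2% hematocrit, 0.05% parasitemia final) incubated with compounds for 96 hours, 37 C, 5% CO2; luciferase detection reagent then added and luminescence measured.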
FBPA Giardia inh – qHTS Assay for Inhibitors of Fructose-1,6-bisphosphate Aldolase from Giardia Lamblia. purified Giardia FBPA. Potency, µM (series often up to 59.6 µM), for inactives: top-dose activity, negative = inhibition, hits mostly inhibitors. 0.71% of 290,000 active; also: potency is read from the fitted curve at half-maximal effect; % is scaled to controls: 0 for no effect and ±100 for the full control effect; nearly all actives have a fitted effect of over 55% in size
Target sequence (A8B2U2 whole entry, looked up): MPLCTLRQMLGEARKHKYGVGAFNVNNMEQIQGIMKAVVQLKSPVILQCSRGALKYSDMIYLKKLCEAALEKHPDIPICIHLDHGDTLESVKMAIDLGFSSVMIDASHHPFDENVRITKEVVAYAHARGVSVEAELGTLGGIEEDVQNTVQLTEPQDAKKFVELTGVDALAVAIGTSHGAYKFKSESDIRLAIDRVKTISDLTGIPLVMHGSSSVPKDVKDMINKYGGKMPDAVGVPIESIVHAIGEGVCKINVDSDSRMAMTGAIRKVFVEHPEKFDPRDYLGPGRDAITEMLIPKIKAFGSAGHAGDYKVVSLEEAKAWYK
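40 nM FBPA preincubated 10 min at RT with compound (up to 57.5 uM final), then substrate plus GAPDH/TPI/NAD/arsenate coupling and diaphorase/resazurin added. Fluorescence read after 20 min at RT, 525/598 nm.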
NS1 function inh – qHTS Assay for Inhibitors of Influenza NS1 Protein Function | Potency, µM (doses to about 46.1 µM), for inactives: at the top dose activity, positive = more growth | 0.4% of 270,000 active | AID 2326, 2010; calls by dose curve; also: potency is read from the fitted curve at half-maximal effect; actives are rising curves; nearly all actives have a fitted effect of over 50% in size
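Compounds were scored for reversing the slow growth caused by influenza A NS1 in S. cerevisiae, measured by optical density at 600 nm. Assay medium contained 2% galactose at pH 6.0; NS1-free yeast of the same strain were the positive control.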
Pf growth 48h – Primary qHTS for delayed death inhibitors of the malarial parasite plastid, 48 hour incubation | P. falciparum luciferase growth in erythrocytes, 48 h | Potency, µM (doses to about 28.7 µM), without a hit: at the highest dose activity change, negative = inhibition, most hits filed as inhibitors | 5.9% of 310,000 active | AID 504832, 2011; also: potency is read from the fitted curve at half-maximal effect; % is scaled to controls: 0 for no effect and ±100 for the full control effect
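Parasite viability was followed by luminescence of a genomically integrated firefly luciferase. Cultures held 0.1% parasitemia at 2% hematocrit (final), incubated under 5% CO2 at 37 C.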
Shiga toxin inh – A qHTS for Small Molecule Inhibitors of Shiga Toxin | Vero cells, Shiga toxin protein synthesis inhibition reporter | inhibition, % at 38.7 µM | 9.2% of 290,000 active | AID 2315, 2010; in the data active = inhibition mostly above about 28%, no sharp cut-off; inactive = mostly below about 43%; also: 0% is about no effect
Cycloheximide cs – Cycloheximide Counterscreen for Small Molecule Inhibitors of Shiga Toxin. cell reporter, cycloheximide protein synthesis inhibition counterscreen. max response, %. 12% of 300,000 active; in the data active = max response mostly above about 13%, no sharp cut-off; inactive = mostly below about 14%; also: read at 38.3 µM for the half of the compounds with a filed dose; 0% is about no effect
The depositor's hits bear a star; i = inactive; ? = inconclusive; / = not tested or not shown; ! = not active in a repeat; [ ] = dose if it differs, or a comment. Unless noted, calls follow the shape of the dose curve; as a rule, active = well fitted curve in the direction sought with a large enough effect; inconclusive = small, poorly fitted or top-dose-only effect, or another doubt; inactive = no such curve, though single readings can be large; an effect the other way counts as inactive or inconclusive.

SMILES	Pf growth 96h	FBPA Giardia inh	NS1 function inh	Pf growth 48h	Shiga toxin inh	Cycloheximide cs
CC(=O)c1ccc(NC(=O)CSc2nc(N)c3cc4c(nc3n2)CCCC4)cc1	55%	5%	?	42%	66*	37*
O=C(Nc1ccccn1)Nc1ccccc1[N+](=O)[O-]	?	2%	-7%	67%	47*	40*
CCCC(C)NC(=O)/C=C/c1cccc([N+](=O)[O-])c1 (stereo not given)	32%	0%	-5%	?	-1	11*
O=C(c1ccc(NS(=O)(=O)c2ccc(F)cc2)cc1)N1CCC1	-5%	/	/	18%	/	/
Cc1ccc(CC(=O)O/N=C(\N)Cc2ccc([N+](=O)[O-])cc2)cc1	-19%	-2%	-12%	4%	-9	-3
COC(=O)C1(CC2CC(c3cccc(Br)c3)=NO2)CCN(C(=O)OC(C)(C)C)CC1 (stereo not given)	0%	-12%	-66%	?	-8	-7
Cc1ccc(N(C)S(=O)(=O)c2nnc(NC(=O)C3CCCCC3)s2)cc1	/	/	/	/	-4	-7
O=C(NCCO)c1cccc(Cl)c1	37%	2%	-6%	/	-8	1
O=C1Nc2ccccc2C1=Nc1cccc([N+](=O)[O-])c1	12%	5%	-4%	15%	27*	6
O=C(COc1ccc(Nc2ccccc2)cc1)OCC(=O)N1CCCCC1	36%	0%	-5%	6%	-17	-2
CCC(C)N1CNc2c(c(=O)[nH]c(=S)n2-c2cccc(C)c2)C1 (stereo not given)	i	-1%	/	-7%	-9	8
COc1ccc2ccccc2c1CNC(=O)CC1C(=O)NCCN1CC(C)(C)C (stereo not given)	-28%	-16%	4%	?	15	-2
CCCc1cc(=O)oc2cc(C)cc(OCC(=O)NCCCN3CCCC3=O)c12	?	3%	5%	?	1	-1
O=C(O)c1cn(Cc2ccccc2)c2ccc(Cl)cc2c1=O	0%	/	/	?	/	/
CCCCN(C)CC(O)Cn1cc(/C=C/C(=O)c2cccs2)c2ccccc21 (stereo not given)	4.1µM*	-7%	-5%	8.3µM*	8	-4
CC[n+]1ccc(C)c2cc(SC(F)(F)F)ccc21	0%	-25%	/	?	-4	-3
Cc1ccc(-c2c(C)sc(=NC(=O)c3ccco3)n2C)cc1	132%	0%	-64%	60%	97*	67*
CCCOC(=O)c1c(-c2ccccc2)nc(CC)c(C(=O)SCC)c1CCC	5%	-2%	-1%	?	/	/
O=C(/C=C/c1ccco1)NCC1COc2ccccc2O1 (stereo not given)	-11%	15%	-7%	6%	40	36*
C/C(=N\NC(=O)c1ccccc1)c1c(C)[nH]n(-c2ccccc2)c1=O	-11%	5%	-33%	-2%	61*	49*
C/C(=N\NC(=O)c1ccccc1O)C1CC1	1%	6%	-15%	7%	66*	19
COCCN(C(=O)COC(=O)CCc1ccccc1)c1c(N)n(Cc2ccccc2)c(=O)[nH]c1=O	-3%	/	/	-5%	/	/
CCC(C)(C)NC(=O)C(c1ccc(O)cc1)N(CCOC)C(=O)CCC(=O)Nc1nccs1 (stereo not given)	21%	1%	-77%	2.9µM*	-2	-6
CCN(CC)CCOc1ccc(/C(=C(/Cl)c2ccccc2)c2ccccc2)cc1	9.3µM*	15%	-10%	9.3µM*!	5	-4
O=C1CCC=C1C(O)c1ccccc1 (stereo not given)	/	1%	/	/	/	/
SMILES	Pf growth 96h	FBPA Giardia inh	NS1 function inh	Pf growth 48h	Shiga toxin inh	Cycloheximide cs
Cc1ccc(C2(C)NC(=O)N(CC(=O)Nc3ccc(S(=O)(=O)Nc4nccs4)cc3)C2=O)cc1 (stereo not given)	0%	/	/	-18%	/	/
O=C(Nc1ccc(S(=O)(=O)N2CCOCC2)cc1)c1ccc(CN2CCc3ccccc3C2)cc1	-62%	-11%	4%	12µM*	-7	-3
CCCC(=O)C1=C(O)C(C(=O)OC)C(C)(C)CC1=Nc1ccc(C)cc1 (stereo not given)	19%	1%	-3%	5.2µM*	-2	1
O=C(C[n+]1ccccc1)N/N=C/c1cc(Br)ccc1O	4.1µM*	-2%	-8%	/	-1	-1
O=S(=O)(c1ccccc1Br)N1CCN(c2ncccn2)CC1	7%	3%	-18%	15%	3	7
O=C(O)CN1CCN(CC(=O)O)CC(=O)[O][Hg][O]C(=O)C1	/	/	-61%	/	/	/
CCN1c2ccccc2-c2nc3ccccc3n2C1c1ccccn1 (stereo not given)	?	-1%	-148%	?	33	2
Cc1ccc(Cl)cc1NC(=O)[C@@H]1CCC(=O)N1C1OC(=O)c2ccccc21 (stereo not given in full)	?	12%	1%	?	14	-2
O=C(NCCO)c1ccc2c3n(nc2c1)-c1ccc(Cl)cc1CO3	135%	-4%	-5%	89%	79*	54*
O=C1NCN(c2ccccc2)C12CCN(CCCOc1ccc(F)cc1)CC2	-15%	8%	/	17µM*	/	/
Cc1cc(N2CCOCC2)nc2cc(O)ccc12	5%	1%	-6%	108%	54*	37*
CCOC(=O)CN1C=C(c2ccc3ccccc3n2)C(C[N+](=O)[O-])c2ccccc21 (stereo not given)	5%	?	1%	/	22	11*
O=C(COC(=O)c1cccs1)Nc1nc(-c2ccccc2)cs1	45%	3%	5%	26%	22	1
COc1ccc(NC(=O)CN(C)CC(=O)c2c(C)[nH]c3ccccc23)cc1	12µM*	/	/	?	/	/
C=C(C)c1cccc(C(C)(C)NC(=O)Nc2nnc(C(C)C)s2)c1	12µM*	-8%	2%	27%	-1	1
CCCCCCCCCCCCCCCCn1cc[n+](Cc2ccccc2)c1C	/	-7%	/	/	-23	-8
O=C1CCc2cc(S(=O)(=O)NCc3ccc(F)cc3)cc3c2N1CCC3	-4%	/	/	0%	/	/
CC(Sc1nnnn1C)C(=O)Nc1ccc2c(c1)OCCO2 (stereo not given)	71%	1%	/	78%	115*	29*
C/C(=C\C(=O)Nc1nccs1)c1ccccc1	37%	9%	-86%	105%	116*	57*
O=C(CCn1c(=O)c2cccn2c2cccnc21)N1CCN(c2cccc(Cl)c2)CC1	?	/	-4%	9.3µM*	-2	-4
CC(=O)NC1=C(NC2CCS(=O)(=O)C2)C(=O)c2ccccc2C1=O (stereo not given)	?	?	-37%	10µM*	-32	7
CCCCOc1ccc(OC(=O)Nc2cc(Cl)ccc2OC)cc1	11%	1%	?	?	-3	2
CN(C)c1ccc(/C=N/Nc2ccc(-n3ccnc3)nn2)cc1	/	-15%	-12%	?	4	7
O=C1/C(=C\c2ccc3c(c2)OCO3)CCC/C1=C/c1ccc2c(c1)OCO2	0%	-6%	-13%	3%	50	7
C=CC[N+](C)(C)c1ccc(CCC(=O)CCc2ccc([N+](C)(C)CC=C)cc2)cc1	0.15µM*	/	/	0.15µM*	/	/

High-throughput results deposited in PubChem by National Center for Advancing Translational Sciences (NCATS).
